Experimental findings from PubChem BioAssay AID2732 (Emory University Molecular Libraries Screening Center, 2010) are described below.

The campaign covered roughly 220,000 compounds. About 8,200 (3.7%) were called active. This is one part of a sample in which actives are shown more often than they occur. A number with no mark means an inactive call.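 Rule for the calls: active = compounds that reduced the stress-induced luciferase reporter signal by more than about 70% of percent inhibition (limit read from the data); inactive = the rest.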

A short description of this experiment: blockers of ER-stress CHOP reporter expression – cell-based, unfolded protein response, luciferase reporter, primary screen (AID 2732).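 Note: 0% = tunicamycin plus vehicle and 100% = wells without tunicamycin.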 The conditions noted are these: CHO-K1 CHOP-promoter luciferase, tunicamycin-induced, 15-18 h; at 10 µM; active compounds read high. On the technique in general: A reporter such as luciferase makes a cellular process visible.
For the molecule `O=C(Nc1ccccc1)O/N=C1\CCCCC1c1ccc([N+](=O)[O-])cc1[N+](=O)[O-]` (stereo unspecified), the inhibition is 22.1%.

On to `CC(=O)c1ccc2c(c1)OCCOCCOc1ccc(C(C)=O)cc1OCCOCCO2`, for which the inhibition is 1.66%.

In the case of `Cn1c(=O)c2c(nc(N/N=C/c3cccs3)n2Cc2ccc(Br)cc2)n(C)c1=O`, the inhibition is 79.6% (active).

Consider `CCOc1ccc(-c2n[nH]c(C)c2-c2ccccn2)c(O)c1`, for which the inhibition was 9.43%.

In the case of `COC(=O)c1ccc(COc2cc([N+](=O)[O-])cc3cccnc23)cc1`, the inhibition is 5.56%.

For the molecule `COc1ccc(-c2csc(N3CCN(Cc4ccc5c(c4)OCO5)CC3)n2)cc1`, the inhibition is 86.8% (active).

Take `Cc1cc(NC(=O)CSc2nc3c(cc2C#N)CCCCC3)no1`: the inhibition is -14.1%.

In the case of `Cc1cc(C(=O)Nc2ccccc2N2CCOCC2)c2ccccc2n1`, the inhibition is 26.9%.

For `CCOC(=O)C1=C(C)NC(=O)NC1c1ccccc1` (stereo unspecified), the inhibition is 5.41%.

Consider `CCCc1nc(N2CCN(C)CC2)c2sc(=S)n(-c3ccccc3)c2n1`, for which the inhibition was 74.7% (active).

As for `O=C(COC(=O)/C=C/c1ccc2c(c1)OCO2)NC1CCS(=O)(=O)C1` (stereo unspecified), the inhibition was 17.7%.

`CCOc1ccccc1C(=O)NCCCn1ccnc1`: the inhibition is -4.75%.

As for `CCn1c(=O)c(=O)n(CC)c2cc(S(=O)(=O)N3CCc4ccccc43)ccc21`, the inhibition was 35%.

In the case of `FC(F)(F)c1nc(-c2ccccc2)ncc1-c1nnnn1-c1ccccc1`, the inhibition is 49.3%.

As to `CCN(CC)S(=O)(=O)c1ccc(Cl)c(NC(=O)c2ccncc2)c1`, the inhibition was 4.4%.

Turning to `CC(=O)Nc1ccc(S(=O)(=O)N2CCSCC2)cc1`, the inhibition is -25.3%.

On to `O=C1c2cccc3cc(Br)cc(c23)C(=O)N1Nc1ccccc1`, for which the inhibition was 63.7%.

For `CCCN(CCC)CC(O)COc1ccccc1C(=O)Nc1ccccc1` (stereo unspecified), the inhibition is 16.4%.

`CCOC(=O)N1CCN(CC(=O)Nc2cc(C)nn2-c2nc3ccccc3s2)CC1`: the inhibition was -20.6%.

For `COC(=O)c1cc(C(=O)OCC(=O)Nc2cc(C)on2)cc([N+](=O)[O-])c1`, the inhibition is 4.62%.

`Cc1nc2ccccc2cc1OCc1ccc(F)cc1`: the inhibition is 74.8% (active).

Consider `CCCc1nc(NCc2ccc3c(c2)OCO3)c2nnn(Cc3ccccc3Cl)c2n1`, for which the inhibition was 70.4% (active).

For `O=C(O)C(c1ccccc1)C1(O)CCCCC1` (stereo unspecified), the inhibition is 3.7%.

Turning to `COc1ccc(C(=O)NCC(=O)N/N=C/c2ccc([N+](=O)[O-])o2)cc1OC`, the inhibition is -82.2%.

With `Cc1noc(C)c1CSCC(=O)Nc1nc2ccc(Oc3ccccc3)cc2s1`, the inhibition is 80.2% (active).

Regarding `CC1=CC(C)(C)NC(=S)N1NC(=O)c1ccccc1Cl`, the inhibition was -2.87%.

Take `C[C@@H](NC(=O)OC(C)(C)C)c1nnc(S(=O)(=O)Cc2ccccc2)o1`: the inhibition is 86.2% (active).

In the case of `COc1ccc(CCNC(=O)CSc2nc3[nH]ncc3c(=O)n2-c2cccc(C(F)(F)F)c2)cc1OC`, the inhibition is 16.4%.

As for `Cc1ccccc1NC(=O)C(C)c1ccc(-c2ccccc2)c(F)c1` (stereo unspecified), the inhibition was 70.4% (active).

Regarding `O=C(NC1CC1)C1=C[C@H](c2c[nH]c3ccccc23)C[C@H](OCc2ccc(CO)cc2)O1`, the inhibition was 0.14%.

In the case of `COC(=O)c1ccc(COc2ccc(/C=N/NC(=O)C(=O)Nc3ccc(OC)cc3)cc2OC)o1`, the inhibition is 17.4%.

On to `Cn1c2c(c(=O)n(C)c1=O)C(c1cccc(F)c1)C(C#N)=C(N)O2` (stereo unspecified), for which the inhibition is 6.57%.

Take `CCN(CC)S(=O)(=O)c1cc([N+](=O)[O-])ccc1N=Nc1c(O)n(C)c2ccccc12`: the inhibition is 39.2%.

Take `CC(C)(C)c1cc(P(=O)(c2ccccc2)c2ccccc2)ccc1O`: the inhibition is 9.08%.

Regarding `O=C(O)C1=C[C@H](c2cccs2)C[C@H](OCCCCO)O1`, the inhibition is -3.52%.

As to `Cc1ccc(Nc2ccc(C(N)=O)cc2[N+](=O)[O-])cc1`, the inhibition was 21.8%.

`O=C(CN1CCCCC1)Nc1ccccc1Cl`: the inhibition was 10.1%.

Consider `O=c1[nH]c2cccnc2n1-c1ccc([N+](=O)[O-])cc1`, for which the inhibition is 16.2%.

Regarding `CCn1c(=O)c2cc(C(=O)Nc3cccc(C(C)=O)c3)sc2c2ccccc21`, the inhibition was -10.2%.

On to `CNC1(c2nnnn2-c2c(C)cccc2C)CCOC(C)(C)C1` (stereo unspecified), for which the inhibition is 1.67%.

For `Cc1ccccc1-c1n[nH]c(=S)n1/N=C/c1ccc(-c2ccccc2Br)o1`, the inhibition was 72.8% (active).

As to `Clc1cccc(N=C2NN=C(c3ccc4c(c3)OCCO4)CS2)c1`, the inhibition is 10.5%.

Turning to `O=C(N/N=C/c1cccc2cccnc12)[C@H]1C[C@@H]1c1ccccc1`, the inhibition was 52.4%.

On to `O=c1[nH]c(CSc2ccccc2)nc2c1oc1ccccc12`, for which the inhibition was -3.37%.

Regarding `COc1cc(C(CCN2CCN(c3ccccc3)CC2)c2c(OC)cc(OC)c3ccc(=O)oc23)cc(OC)c1OC` (stereo unspecified), the inhibition is -15.7%.

Turning to `CCOc1ccc(C2NC(=S)NC3=C2CCc2ccccc23)cc1` (stereo unspecified), the inhibition was -10.8%.

With `O=C(Nc1cccnc1)c1cc([N+](=O)[O-])ccc1Cl`, the inhibition was -9.19%.

As to `CCOc1ccc(NC(=O)CN2CCN(CC(=O)Nc3ccc(OC)cc3)CC2)cc1`, the inhibition is 34.6%.

On to `CCc1ccccc1NC(=O)c1cccs1`, for which the inhibition is 39.1%.

In the case of `Cc1ccc(NC(=O)Nc2ccccc2)c(Br)c1`, the inhibition was 38.2%.

Turning to `Cc1ccc(-c2nn(-c3ccccc3)cc2C(=O)Nc2cccc(S(=O)(=O)N3CCOCC3)c2)cc1`, the inhibition was 40%.

For the molecule `Nc1nc(CC(=O)CSc2ccc(Cl)cc2)nc(Nc2ccc(F)cc2)n1`, the inhibition was 81.9% (active).

`Cc1cccc(C)c1OCC(O)CN1CCCCC1` (stereo unspecified): the inhibition is 10.2%.

Consider `CC(C)(C)c1ccc(CCC2OCC(CN3CCOCC3)O2)cc1` (stereo unspecified), for which the inhibition was 3.73%.

Take `Cn1c(=NC(=O)c2ccc3c(c2)OCCO3)sc2cc(S(C)(=O)=O)ccc21`: the inhibition was 91.9% (active).

For `FC(F)(F)c1cccc(-c2nc(COc3ccc(Cl)cc3Cl)no2)c1`, the inhibition was -14.1%.

In the case of `O=C(CSc1nc(-c2ccco2)cc(C(F)(F)F)n1)NCc1cccs1`, the inhibition is 30.9%.

As for `Cc1ccc(-c2csc(NC(=O)Cn3[nH]c(=O)c4ccccc4c3=O)n2)cc1`, the inhibition is 80% (active).

With `COc1cc(SC)ccc1C(=O)Nc1cc(C)ccn1`, the inhibition is 37.2%.

`CCn1c(SCC(=O)Nc2cccc(F)c2)nnc1-c1cc2cc(Br)ccc2o1`: the inhibition was 72.8% (active).

`O=C1C2C3C=CC(C3)C2C(=O)N1c1ccc(S(=O)(=O)Nc2nccs2)cc1` (stereo unspecified): the inhibition is 15.9%.

`O=C(Nc1ccc2c(c1)CCC2)c1cccc(S(=O)(=O)N2CCN(c3ccc(F)cc3)CC2)c1`: the inhibition is 78.2% (active).

As to `Cc1ccc(CNC(=O)CC2Sc3ccccc3NC2=O)cc1` (stereo unspecified), the inhibition is -5.1%.

On to `Cc1ccc(-c2nn(-c3ccccc3)cc2/C=N/NC(=O)c2ccc3c(c2)OCO3)cc1`, for which the inhibition was 22.2%.

With `Cc1nc(NCc2ccccc2)c(C(N)=O)c2c1COC(C)(C)C2`, the inhibition was -8.11%.

For `COC(=O)c1ccc(Oc2nc(NC(C)C)nc(SC)n2)cc1`, the inhibition is 20.5%.

Take `O=C(COc1ccc([N+](=O)[O-])cc1Cl)Nn1cnnc1`: the inhibition was -0.23%.

For `Nc1nc(SC23CC4CC(CC(C4)C2)C3)ns1`, the inhibition is 11.6%.

In the case of `COc1ccccc1N(CC(=O)Nc1ccc(C(F)(F)F)cc1)S(C)(=O)=O`, the inhibition is 12.5%.

Take `CC(N=Cc1nc(-c2ccccc2)oc1O)c1ccccc1` (stereo unspecified): the inhibition was 28.4%.

Consider `COc1ccccc1-c1c(C#N)c(N)nc2c1CCC2`, for which the inhibition is -1.63%.

Take `O=c1cc(N2CCN(Cc3ccccc3)CC2)c(-c2ccccc2)n[nH]1`: the inhibition was 26.9%.

As for `C/C(=N/Nc1nc(-c2ccccc2)c(CC(=O)O)s1)c1ccccc1`, the inhibition is -18.2%.

As for `Cc1ccc2c(c1)nnc1nnc(SCC(=O)O)n12`, the inhibition is 3.13%.

For `O=C(OCC(=O)c1cccs1)C1=COCCO1`, the inhibition was 17.6%.

For the molecule `COc1cc(/C=C(\C#N)C(=O)Nc2ccc3ccccc3c2)c([N+](=O)[O-])cc1OC`, the inhibition is -24.5%.

Turning to `Cc1nc(C(=O)N2CCCC(C(=O)c3ccc(Cl)cc3)C2)cs1` (stereo unspecified), the inhibition is -9.72%.

Take `COc1cccc(C2c3[nH]c4ccccc4c3CCN2Cc2cccc(C)n2)c1` (stereo unspecified): the inhibition is 8.45%.

Consider `Cc1oc(C(N)=O)cc1COc1ccc(C(N)=O)cc1`, for which the inhibition was 0.47%.

On to `Cn1cc(Cl)c(C(=O)NNC(=S)Nc2cccc(Cl)c2)n1`, for which the inhibition was 9.14%.

For the molecule `Cc1nc(C(=O)Nc2ccc(Cl)cc2)sc1C1(C)CC(c2ccccc2)=NO1` (stereo unspecified), the inhibition is 19.7%.

For `CCOC(=O)C1=C(C)Nc2nc3ccccc3n2C1c1cccs1` (stereo unspecified), the inhibition is 18%.

`COCC(=O)Nc1nnc(COc2ccccc2)s1`: the inhibition is -20.1%.

For the molecule `CCOc1ccc(S(=O)(=O)N2CCCCCC2)c2ccccc12`, the inhibition is 71.1% (active).

For `Nc1nc(NCC2CCCO2)nc(Nc2ccccc2F)c1[N+](=O)[O-]` (stereo unspecified), the inhibition is 12.4%.

Consider `O=C(Cc1ccccc1)N/N=C/c1ccc(Cl)cc1Cl`, for which the inhibition was -13.9%.

`CCOC(=O)/C(=C\c1ccc([N+](=O)[O-])cc1)C(=O)c1cc(C(C)=O)c(Nc2ccccc2)s1`: the inhibition is 112% (active).

In the case of `CC12CN3CCN(CC(C3)/C1=N\NC(=O)c1ccccc1N)C2`, the inhibition was 7.18%.

With `COCCN(Cc1cc2cc3c(cc2nc1Cl)OCO3)C(=O)c1cccc(C)c1`, the inhibition was 27.4%.

For `Brc1ccc(-c2csc(N/N=C/c3ccc4c(c3)OCO4)n2)cc1`, the inhibition is 26.8%.

For the molecule `Cc1cc(C2=NNC(=Nc3ccc(S(=O)(=O)N4CCOCC4)cc3)SC2)c(C)n1CC1CCCO1` (stereo unspecified), the inhibition is 6.71%.

Regarding `Cc1cccc(OP(=O)(Nc2c(C)n(C)n(-c3ccccc3)c2=O)Oc2cccc(C)c2)c1`, the inhibition is 71.4% (active).

As to `O=C(CCCN1C(=O)/C(=C\c2ccco2)SC1=S)Nc1cccc2ccccc12`, the inhibition is 73.2% (active).

Regarding `O=C1C=C(c2ccc(Cl)cc2)C(=O)N1Nc1ccccc1`, the inhibition is 108% (active).

With `CCOC(=O)c1sc2nc(C)[nH]c(=O)c2c1C`, the inhibition was 3.38%.

With `Cc1cc(C)nc(Nc2n[nH]c(-c3ccccc3N)n2)n1`, the inhibition was -32.3%.

In general, inhibition refers to the relative decrease from the control value, in per cent.
